98 molecules from PubChem BioAssay AID1778 (Sanford-Burnham Center for Chemical Genomics, 2009) can be followed below.

The structures appear in SMILES notation. Out of some 290,000 compounds screened, about 260 (0.09%) were called active. Rule as the data show it: active = inhibition above about 50%; inactive = the rest. The full list was thinned out, with actives kept by preference. Potency and affinity values are given separately.

What is called inhibition is the drop in the measured response relative to a control, in per cent.

Sequence of Kappa-type opioid receptor (Homo sapiens) (P41145 whole entry, looked up): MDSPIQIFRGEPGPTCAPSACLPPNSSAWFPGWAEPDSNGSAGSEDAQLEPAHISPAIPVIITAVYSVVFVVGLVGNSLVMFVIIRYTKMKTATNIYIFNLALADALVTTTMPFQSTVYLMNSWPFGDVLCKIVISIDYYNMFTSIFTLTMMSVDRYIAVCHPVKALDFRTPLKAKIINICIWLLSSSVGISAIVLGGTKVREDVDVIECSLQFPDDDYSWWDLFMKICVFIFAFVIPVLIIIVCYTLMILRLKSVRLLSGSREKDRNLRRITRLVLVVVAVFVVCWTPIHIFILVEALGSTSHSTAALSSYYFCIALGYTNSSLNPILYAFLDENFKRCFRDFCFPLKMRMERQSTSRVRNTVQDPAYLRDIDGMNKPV

The assay concerns the target Kappa-type opioid receptor (Homo sapiens) (UniProt P41145). The assay is described as follows: KOR antagonists, beta-arrestin recruitment, cell-based, luminescence, uHTS (AID 1778). Particulars: antagonist mode, active compounds read high; at 10 µM unless noted. Background: Activated receptors often draw arrestin, which recruitment assays turn into a signal.
On to `CCc1ccc(CN2CCC(C(=O)Nc3cccc(-c4nnc(C)s4)c3)CC2)o1`, for which the inhibition was -24.6% (inactive).

Take `CC(Oc1ccccc1)C(=O)Nc1nnc(S(=O)(=O)Nc2ccccc2)s1` (stereo not drawn): the inhibition is -37.1% [at 20 µM] (inactive).

As to `COc1ccc(S(=O)(=O)N2CCN(c3ccccn3)CC2)cc1[N+](=O)[O-]`, the inhibition was 5.2% (inactive).

`CC(CCc1ccccc1)NC(=O)COC(=O)c1ccc(S(C)(=O)=O)c([N+](=O)[O-])c1` (stereo not drawn): the inhibition is 18.3% (inactive).

In the case of `C/C=N/NC(=O)CCNC(=O)c1ccccc1`, the inhibition was -40% (inactive).

Turning to `Oc1c(CN2CCc3ccccc3C2)cc(Cl)c2cccnc12`, the inhibition is -4% (inactive).

`CN1/C(=C\C=O)C(C)(C)c2ccccc21`: the inhibition was -23.9% (inactive).

For the molecule `CCn1c(SCC(=O)NC2CCCCC2)nnc1-c1ccco1`, the inhibition was -10.6% (inactive).

`COc1ccc(N=Nc2nc(-c3ccccc3)c(-c3ccccc3)[nH]2)cc1`: the inhibition is 28.4% (inactive).

In the case of `COc1ccc(OC)c(NC(=O)Nc2ccc3c(c2)OCO3)c1`, the inhibition is -10.5% (inactive).

As to `S=c1sc2c(N3CCN(Cc4ccccc4)CC3)ncnc2n1-c1ccccc1`, the inhibition was -18% (inactive).

Consider `Cc1ccc(C(=O)Nc2ccccc2Sc2ccccc2)cc1`, for which the inhibition is 5.8% (inactive).

`COc1cc(OC)c(OC)cc1/C=N/NC(=S)NCC1CCCO1` (stereo not drawn): the inhibition is 1.1% (inactive).

Take `CC(C)NS(=O)(=O)c1ccc(CCC(=O)Nc2ccc3c(c2)OCCO3)cc1`: the inhibition was 7.5% (inactive).

In the case of `C/C(=N\NC(=O)c1cc2ccccc2cc1O)c1cccs1`, the inhibition is 1.2% (inactive).

Take `COCCN=c1scc(-c2cc(OC)c(OC)c(OC)c2)n1/N=C/c1c(C)[nH]c2ccccc12`: the inhibition was 26.6% (inactive).

Turning to `CN(C)c1cc(Nc2ccc(O)cc2)c([N+](=O)[O-])c2nonc12`, the inhibition is 40.9% (inactive).

As to `CCN(CCCNC(=O)C1CCN(S(=O)(=O)CC)CC1)c1ccccc1`, the inhibition is 17.3% (inactive).

For the molecule `O=C(NCc1ccco1)C(=O)c1cn(CC(=O)N2CCCC2)c2ccccc12`, the inhibition is -7.4% (inactive).

Turning to `Cc1ccc(N=Nc2ccc3ccccc3c2O)cc1`, the inhibition is 15.6% [at 20 µM] (inactive).

As to `O=C(NCc1ccco1)C(c1cccs1)N(Cc1ccccc1)C(=O)Cn1nnc2ccccc21` (stereo not drawn), the inhibition is 9.5% (inactive).

With `O=C(O)c1nnn(-c2cc(C(F)(F)F)cc(C(F)(F)F)c2)c1-c1ccccc1`, the inhibition was 7.9% (inactive).

Regarding `CCOc1ccc(C(=O)C(CCC(CN(C)C)C(=O)c2ccc(OCC)cc2)CN(C)C)cc1` (stereo not drawn), the inhibition is 15.2% (inactive).

As for `CCOc1ccc(NC(=O)c2ccc(NC(=S)NC3CCCCC3)cc2)cc1`, the inhibition was 5.4% [at 20 µM] (inactive).

As to `COC(=O)c1cn(NC(=O)/C=C/c2cc(OC)ccc2OC)c(=O)c2ccccc12`, the inhibition was -8.8% (inactive).

On to `O=C(c1ccc(-c2ccccc2)cc1)c1ccc([N+](=O)[O-])cc1`, for which the inhibition is -69.2% (inactive).

As for `O=[N+]([O-])c1c(Nc2cccc(O)c2)cc(Cl)c2nonc12`, the inhibition was 114% [at 20 µM] (active).

For `O=C(Cn1ncc2ccccc21)N1CCc2ccccc21`, the inhibition is 1.2% (inactive).

On to `N=C1C(c2nc3ccccc3s2)=C(O)CN1CCCO`, for which the inhibition was 5.8% (inactive).

With `O=C(CSc1cccc2cccnc12)N/N=C/c1ccc(F)cc1`, the inhibition was 17.3% (inactive).

Regarding `CC(CN1CCN(C)CC1)OC(=O)c1ccccc1` (stereo not drawn), the inhibition is -12.4% (inactive).

For the molecule `Cc1ccc(N(C(=O)CNC(=O)c2ccco2)C(C(=O)NCC2CCCO2)c2ccccc2)cc1` (stereo not drawn), the inhibition is -12.5% (inactive).

Take `CCOc1ccc2noc3c2c1C(=O)c1ccccc1-3`: the inhibition is 7.4% (inactive).

On to `COc1ccc(N2C(=S)NC3N2C(=S)NC3(C)c2ccccc2)cc1` (stereo not drawn), for which the inhibition was -26.3% (inactive).

As for `COC(=O)C1=C(C(=O)OC)[C@@H]2N(C)c3ccc(OC)cc3[C@@]23C[C@@H](C(=O)OC)N(C(=O)c2cccs2)C3=N1`, the inhibition was -29.4% [at 20 µM] (inactive).

As for `CCOC(=O)C1(Cc2ccccc2)CCN(Cc2cc(OC)c3c(c2)OCO3)CC1`, the inhibition was -13.9% [at 20 µM] (inactive).

For the molecule `CC(Oc1ccc(Br)cc1)C(=O)NCc1ccccn1` (stereo not drawn), the inhibition is -23.9% [at 20 µM] (inactive).

For `COc1ccc(C(=O)N/N=C/c2ccccn2)cc1OC`, the inhibition is -42.3% (inactive).

For the molecule `COc1ccc(-c2nnc(NC(=O)c3ccc4c(c3)OCCO4)o2)cc1`, the inhibition was 29.6% (inactive).

Regarding `CCc1nnc(NC(=O)c2ccc(-c3ccccc3F)o2)s1`, the inhibition is -18.1% (inactive).

Take `COc1ccccc1N1CCN(C(=O)c2cnn3cccnc23)CC1`: the inhibition is 24.4% (inactive).

For `Cc1ccc(NC(=S)NCCCN2CCOCC2)cc1`, the inhibition is 6.6% (inactive).

`Cc1cc(C)nc(Nc2nc3ccccc3o2)n1`: the inhibition is 17.6% (inactive).

In the case of `O=C(CN(C(=O)CCC(=O)Nc1nccs1)c1ccc2c(c1)OCO2)NCc1ccc(F)cc1`, the inhibition is -0.7% (inactive).

As for `Oc1[nH]c2ccccc2c1N=NC(=S)NCC1CCCO1` (stereo not drawn), the inhibition was -22% (inactive).

Take `c1cncc(-c2cn(C[C@H]3CC[C@@H]([C@@H]4CC[C@H](Cn5cc(-c6cccnc6)nn5)O4)O3)nn2)c1`: the inhibition was -10.8% [at 20 µM] (inactive).

As to `O=C(Nc1nc2ccc(S(=O)(=O)N3CCCC3)cc2s1)c1ccccn1`, the inhibition is -85.6% (inactive).

On to `COc1ccc(/C=C/c2ccc3c(Br)ccc(O)c3n2)cc1`, for which the inhibition was 0.3% (inactive).

As for `COCC1CCN(C(=O)c2cc(COc3ccc(-n4cncn4)cc3)on2)C1` (stereo not drawn), the inhibition is -15.5% (inactive).

Regarding `CC(C)(C)c1ccc(-n2nc(C(N)=O)c(O)cc2=O)cc1`, the inhibition is -2% (inactive).

For the molecule `NNC(=O)c1ccc(CSc2cccc3cccnc23)cc1`, the inhibition is -21.6% (inactive).

Regarding `CCOc1ccc(-c2nc(C#N)c(NCC3CCCO3)o2)cc1` (stereo not drawn), the inhibition was 10.1% (inactive).

`COC(=O)c1sc(N)c(C(=O)OC)c1CSc1nnnn1C`: the inhibition is -5.2% (inactive).

For `CC(NC(=O)Cn1cc(C(F)(F)F)ccc1=O)c1ccc(F)cc1` (stereo not drawn), the inhibition was -19.7% (inactive).

As to `CN(c1ccccc1)S(=O)(=O)c1ccc(NC(=O)c2nc(S(C)(=O)=O)ncc2Cl)cc1`, the inhibition was 35.2% (inactive).

`Cc1cccc(N(C(=O)c2snc(C(N)=O)c2N)C(C(=O)NC2CCCC2)c2ccncc2)c1` (stereo not drawn): the inhibition is 12.2% (inactive).

Turning to `Cc1csc(NC(=O)CCCc2cccs2)n1`, the inhibition is 1.1% (inactive).

On to `CCSc1nc2c(cnn2-c2ccc(C)cc2)c(=O)[nH]1`, for which the inhibition is -21.4% (inactive).

For the molecule `Cc1ccccc1CN(C)C(=O)CNC(=O)c1ccc2ccccc2c1`, the inhibition was -14.6% (inactive).

On to `COc1ccc(-n2nc3c(N)n[nH]c3cc2=O)cc1`, for which the inhibition was -30.3% [at 20 µM] (inactive).

On to `O=C(CO/N=C1\CCCc2nonc21)Nc1ccc(Br)cc1`, for which the inhibition is 24.7% (inactive).

With `C/C(=N\NC(=O)c1ccccn1)c1ccc(Cl)cc1`, the inhibition is -13.1% (inactive).

`COC(=O)c1c(NC(=O)CN2CCN(c3ncccn3)CC2)sc(C(N)=O)c1C`: the inhibition is -4.1% (inactive).

On to `COC(=O)c1ccc(OC(=O)c2cccnc2SC)cc1`, for which the inhibition is -3.6% (inactive).

As to `COc1ccc(OC)c(N2C(N)=C(C#N)C(c3ccc(OC)c(O)c3)C3=C2CC(C)(C)CC3=O)c1` (stereo not drawn), the inhibition is 16.3% (inactive).

On to `COc1cc(/C=C2\SC(=N)N(c3ccc(F)cc3)C2=O)ccc1O`, for which the inhibition is -30.7% (inactive).

Turning to `Cc1ccc(NC(=S)NCCCN2CCOCC2)cc1C`, the inhibition is 50% (active).

Regarding `CCOc1ccc2nc(N3C(=O)/C(=C/c4ccccc4)NC3=S)sc2c1`, the inhibition is 13.6% (inactive).

As to `CN(CC(=O)NCCc1ccccc1)S(=O)(=O)c1cccc2nsnc12`, the inhibition is -1.3% (inactive).

As for `COc1ccc2nc(N3C(=O)CNC3=S)sc2c1`, the inhibition was 59.9% (inactive).

Turning to `COc1ccccc1CCNC(=O)C(=O)NCC1OCCN1S(=O)(=O)c1cc(F)ccc1F` (stereo not drawn), the inhibition is -43.3% [at 20 µM] (inactive).

For `O=C(Nc1ccc(Oc2ccccc2)cc1)c1cnc2n(c1=O)CCS2`, the inhibition is 0.1% (inactive).

Consider `NS(=O)(=O)c1ccc(CCNC(=O)CSc2nc3ccsc3c(=O)n2CC2CCC(C(=O)O)CC2)cc1` (stereo not drawn), for which the inhibition is -14.6% (inactive).

As for `COc1ccc(C(=O)CSc2ncn[nH]2)cc1OC`, the inhibition was 16.2% (inactive).

For the molecule `C/C=C(/C)C(=O)O[C@@H]1c2cc3c(c(OC)c2-c2c(cc(OC)c(OC)c2OC)[C@@H](OC(C)=O)[C@@H](C)[C@H]1C)OCO3`, the inhibition was 10.7% (inactive).

Consider `CCOc1ccc(C(=O)Nc2ccc3c(c2)OCCO3)cc1`, for which the inhibition is -31.1% (inactive).

Consider `CCCCCC(=O)N/N=C(\C)c1ccccn1`, for which the inhibition is 10.5% (inactive).

For the molecule `Cc1c(C(=O)Nc2ccc3c(c2)OCO3)oc2ccccc12`, the inhibition was -1.2% (inactive).

Take `CCCN1C2CCCC1CC(NC(=O)c1ccc(F)cc1)C2` (stereo not drawn): the inhibition is 22.4% (inactive).

As to `CCCc1nc2oc3c(N4CCNCC4)ncnc3c2c2c1CCCC2`, the inhibition was 14.5% (inactive).

Consider `COc1ccc(Cn2c(=O)c3[nH]cnc3n(-c3ccccc3C)c2=O)cc1`, for which the inhibition is -13.7% (inactive).

For `Cc1cc(C(=O)Nc2ccc(Br)cc2)cs1`, the inhibition was 9.2% (inactive).

With `Cc1cn(-c2cc(C(=O)Nc3ccc(C)c(NC(=O)N4CCNC4=O)c3)cc(C(F)(F)F)c2)cn1`, the inhibition is -20% (inactive).

Consider `CN1C(=CC=C2C=C(I)C(=O)C(I)=C2)C(C)(C)c2ccccc21`, for which the inhibition was 68.2% (active).

Take `O=C(O)CCC(=O)N1N=C(c2cccs2)CC1c1cccc([N+](=O)[O-])c1` (stereo not drawn): the inhibition was -24.4% [at 20 µM] (inactive).

For `CC(=O)NC(Cc1cc(C)ccc1C)C(=O)N1CCN(C(=O)c2ccc([N+](=O)[O-])cc2)CC1` (stereo not drawn), the inhibition is -2.4% (inactive).

With `COc1cccc(N=Nc2ccc3ccccc3c2O)c1`, the inhibition was 1.7% [at 20 µM] (inactive).

Consider `COc1cc(NS(=O)(=O)c2cn(C)cn2)cc(OC)c1`, for which the inhibition was -11.4% (inactive).

Consider `CN(C)c1cc(Nc2cccc(O)c2)c([N+](=O)[O-])c2nonc12`, for which the inhibition was -7.7% (inactive).

Turning to `Cc1ccc(Cc2cnc(N3C(=N)SC(C)C3=O)s2)cc1` (stereo not drawn), the inhibition is 88.5% (active).

Take `Clc1ccc(SCc2cc(N3CCOCC3)nc(-c3ccccn3)n2)cc1`: the inhibition was 10.2% (inactive).

For `Cc1c(NC(=S)Nc2ccccc2C(F)(F)F)cccc1[N+](=O)[O-]`, the inhibition is 5.9% (inactive).

For `Oc1csc(Cc2nc(-c3ccccc3F)cs2)n1`, the inhibition is -33.9% (inactive).

For the molecule `Oc1ccc(N=Nc2ccccc2C(F)(F)F)c2cccnc12`, the inhibition was 29.5% (inactive).

For `CSc1ccc(NC(=O)N2CC=C(n3c(=O)[nH]c4ccccc43)CC2)cc1`, the inhibition was 90.6% (active).

As for `CC(CCc1ccccc1)NC(=O)c1ccc(NC(=O)c2ccc(Cl)cc2Cl)cc1` (stereo not drawn), the inhibition is 26.3% (inactive).

As for `CN(CC(=O)Nc1ccc(F)c(F)c1F)C(=O)c1ccc(=O)[nH]c1`, the inhibition was 31.4% (inactive).

For the molecule `O=C(O)/C=C/c1cccnc1`, the inhibition is 17.9% (inactive).
